Source: PubChem BioAssay AID504371 (National Center for Advancing Translational Sciences (NCATS), 2011)
Records with an inconclusive call do not appear. Activity calls are given as the source filed them. Calls follow the shape of the dose curve; as a rule, active = well fitted curve in the direction sought with a large enough effect; inconclusive = small, poorly fitted or top-dose-only effect, or another doubt; inactive = no such curve, though single readings can be large or run the other way.

Assay: qHTS Assay for Compounds Blocking the Interaction Between CBF-beta and RUNX1 for the Treatment of Acute Myeloid Leukemia: ME-1 cellular proliferation, SAR for Probe
Conditions: ME-1 cell proliferation, ATP luminescence, 48 h
From the text: NIH Chemical Genomics Center [NCGC] NIH Molecular Libraries Probe Production centers Network [MLPCN] MLPCN Grant: X01MH083259-01 Assay Submitter (PI): Paul Liu NCGC Assay Overview: Core Binding Factor (CBF) abnormalities are associated with 20-25% of all acute myeloid leukemias (AML), of which 5-10% are further sub classified as acute myelomonocytic leukemia with eosinophilia, also known as M4Eo in the FAB classification scheme. This subtype of leukemia is usually associated with chromosome 16 inversion (p13:q22). Chromosome 16 inversion results in formation of the fusion oncogene CBFB-MYH11, which encodes the fusion protein CBF-beta-SMMHC. […] It has been hypothesized that the interference of CBF-beta and RUNX1 binding could have therapeutic implications for patients with CBF mediated leukemias. We developed a CBF-beta and RUNX1 binding assay in AlphaScreenTM format and optimized it for high throughput screening to search for inhibitors. The goal of this project is to screen MLPCN's compound collection (MLSMR) for identifying the inhibitors of the interaction between CBF-beta and RUNX1 proteins as research probes. If these probes work well in the animal models, the ultimate goal of this project is to development a new drug treatment for this disease. The present assay assesses compounds ability to slow cellular proliferation in a CBFb dependent cell line, ME-1.
NCGC Assay protocol: 2uL/well media was dispensed per well into 1536-well white solid-bottom plates using Multidrop Combi dispenser. Subsequently, 23 nL/well compound solutions or DMSO controls were dispensed to the assay plates via a pintool workstation. […] The plates were incubated at 37 °C with 5% CO2 and 95% humidity for 48 hours, and then ATP content was measured following the addition of 4uL/well of ATPlite reagent and a 20 min incubation on a ViewLux plate reader.

Structure (SMILES)	Potency
CCN(CC)CCN1C(=O)CN=C(c2ccccn2)c2cc(Cl)ccc21	109 µM (active)
CN1C(=O)CN=C(c2ccc[nH]2)c2cc(Cl)ccc21 (tested in a mixture with another compound)	27.4 µM (active)
CCN(CC)CCN1C(=O)CN=C(c2ccc[nH]2)c2cc(Cl)ccc21	137 µM (active)
